Reference: PubChem BioAssay AID485358 (National Center for Advancing Translational Sciences (NCATS), 2010)
The whole screen tested about 340,000 compounds, of which about 1,800 (0.53%) were called active. Shown is part of a subset that was picked to be rich in actives. A number with no mark means an inactive call.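 How the source made its calls: active means activation over 3 SD above normal in the single-dose calcium agonist read (cut at about 30% in these data); inactive means the rest.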
Further: 0% is about no effect.

The compounds below were run against D(2) dopamine receptor (Homo sapiens) (UniProt P14416) (assay: HTS Assay for Allosteric Agonists of the Human D2 Dopamine Receptor: Primary Screen for Agonists). Conditions: HEK293 T-REx D2 cells, calcium flux agonist mode; at 2 µM; stronger effect = higher value.
Chain of D(2) dopamine receptor (Homo sapiens) (P14416 whole entry, looked up): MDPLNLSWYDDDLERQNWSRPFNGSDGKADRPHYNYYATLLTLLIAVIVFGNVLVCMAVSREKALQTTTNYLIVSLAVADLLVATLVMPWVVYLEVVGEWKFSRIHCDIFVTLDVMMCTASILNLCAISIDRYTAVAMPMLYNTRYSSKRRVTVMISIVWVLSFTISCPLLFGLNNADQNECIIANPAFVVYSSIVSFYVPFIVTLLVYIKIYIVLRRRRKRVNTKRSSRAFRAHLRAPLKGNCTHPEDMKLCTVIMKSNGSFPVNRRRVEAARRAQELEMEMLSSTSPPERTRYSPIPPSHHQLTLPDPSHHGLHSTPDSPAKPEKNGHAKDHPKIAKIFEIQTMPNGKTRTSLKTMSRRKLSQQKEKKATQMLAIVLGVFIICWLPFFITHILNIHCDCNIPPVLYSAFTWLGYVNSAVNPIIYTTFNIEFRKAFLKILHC
Outline: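 Tetracycline-induced HEK293 Trex cells with D2 receptor force-coupled to calcium signaling, plated overnight at 30 C and loaded with no-wash calcium dye. Calcium flux read kinetically for 180 s after compound addition; responses flag agonists.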
`COc1ccc(OC)c(-c2noc(N3CCN(c4cc(Cl)ccc4C)CC3)n2)c1` showed an activation of 0.838%.
For `CCCCc1nn2c(=O)cc(COC(=O)c3ccc(NC(=O)c4ccccc4C)cc3)nc2s1`, the activation was 8.52%.
In the case of `CC(Sc1oc(-c2ccco2)nc1S(=O)(=O)c1ccc(Br)cc1)c1ccccc1` (stereo not given), the activation is reported as 0.011%.
For `CCCCOc1ccc(CN2C(=O)C(=O)c3cc(Br)cc(C)c32)cc1OC`, the activation was -0.896%.
In the case of `CO/N=C/c1cn(-c2ccc(Cl)cc2)nn1`, the activation is reported as 33.3% (active).
Compound `Cc1ccc(-n2c(SCC(=O)Nc3cccc(F)c3)nc3c(oc4ccccc43)c2=O)cc1C` has an activation of 2.59%.
`COc1ccc(-c2nc3nc(C)cc(C)n3c2Nc2c(C)cccc2C)cc1` gave an activation of 2.98%.
`Cc1cc(C)cc(NC(=O)CSc2oc(-c3ccccc3)nc2S(=O)(=O)c2ccc(Cl)cc2)c1` showed an activation of -0.364%.
`COc1ccc(CCn2cc3c(c2-c2ccc(Br)cc2)c(=O)n(C)c(=O)n3C)cc1OC` gave an activation of -0.343%.
For `Cc1ccc(CSc2nc3ccsc3c(=O)n2CCC(C)C)cc1`, the activation was 0.237%.
With `O=C(NC1CC(=O)N(c2ccc(F)cc2)C1)C1CCCCC1` (stereo not given) the activation was 1.31%.
In the case of `Cc1ccc(O)c(-c2cc(C(=O)Nc3c(C)n(C)n(-c4ccccc4)c3=O)[nH]n2)c1`, the activation is reported as 34.8% (active).
With `O=C(NCCCN1CCN(c2ccccc2F)CC1)C1CCC(=O)N1C1CCCCC1` (stereo not given) the activation was 68.8% (active).
`CC(C)(C)OC(=O)NCCCCCC(=O)N/N=C/c1coc2ccccc2c1=O` gave an activation of 0%.
`CC(C)OC(=O)C(C#N)c1nc2ccccc2nc1N1CCN(Cc2ccccc2)CC1` (stereo not given) showed an activation of 0.138%.
`CNC(=S)N1CCN(c2ccccn2)CC1` was tested, and the activation was 2.09%.
With `CNCC(O)c1ccc(O)c(O)c1` (stereo not given) the activation was 64.9% (active).
Compound `COc1cc(OC)c(NC(=O)Cc2ccc(-n3c(C)nc4cccnc43)cc2)cc1Cl` has an activation of -0.621%.
Compound `CCCN(CCC)C(=O)C1CCCN(c2ncnc3c2nc2n3CCCCC2)C1` (stereo not given) has an activation of 0.0903%.
`CC1=Nc2cc(C(=O)NCc3ccc(C)cc3)ccc2Sc2ccc(Cl)cc21` gave an activation of 0.834%.
`CCOc1ccc(N(CC)C(=O)c2noc3c2COc2ccc(C)cc2-3)cc1` was tested, and the activation was 0.123%.
`Cc1ccc(CN2CCN(/N=C/c3cccnc3)CC2)c(C)c1` showed an activation of -0.239%.
For `Cc1ccc(OCC(O)CN2CCN(CC(O)COc3ccc(C)cc3Cl)CC2)c(Cl)c1` (stereo not given), the activation was 0.53%.
In the case of `COc1ccc(OC)c2sc(N3CCN(C(=O)C4COc5ccccc5O4)CC3)nc12` (stereo not given), the activation is reported as -0.0345%.
Compound `O=C(CN1CCN(C(=O)c2ccco2)CC1)Nc1ccc(Cl)c(C(F)(F)F)c1` has an activation of -0.254%.
`Cc1ccccc1NC(=O)Cn1c(=O)n(Cc2ccco2)c(=O)c2ccc(C(=O)NC3CCCC3)cc21` gave an activation of 0.581%.
For `Cc1cccc(S(=O)(=O)c2cn(Cc3ccccc3)c3cc(N4CCOCC4)c(F)cc3c2=O)c1`, the activation was -0.108%.
Work on `O=C(Nc1ccccc1C(=O)N1CCCCC1)c1ccco1` yielded an activation of -0.0145%.
`COc1ccc(OCCCn2cccc2/C=C2/C(=N)N3OC(C)=CC3=NC2=O)cc1` gave an activation of -1.02%.
In the case of `CCC1=Nc2cc(C(=O)NCC(C)c3ccccc3)ccc2Sc2ccc(C)cc21` (stereo not given), the activation is reported as -0.272%.
For `COc1cccc(CNC(=O)c2cc(=O)[nH]c3ccc(S(=O)(=O)N4CCCCC4)cc23)c1`, the activation was 0.436%.
For `CCc1cc2c(cc3c(=O)n(CC(=O)NCCc4ccc(OC)c(OC)c4)ncn32)s1`, the activation was -0.234%.
With `COc1ccc(CNC(=O)CS(=O)Cc2nc(-c3cccc(C)c3)oc2C)cc1` (stereo not given) the activation was -0.737%.
For `CC(CCc1ccc(O)cc1)NCc1ccc(Cl)cc1Cl` (stereo not given), the activation was 32.8% (active).
`COc1cccc(CNc2nccn(-c3ccc(OC)c(OC)c3)c2=O)c1` was tested, and the activation was 0.433%.
In the case of `CC1=CC2=NC(=O)/C(=C/c3coc4ccccc4c3=O)C(=N)N2O1`, the activation is reported as 49.9% (active).
`COc1ccc(-c2cn3nc(N4CCC(C(=O)Nc5cccc(C)c5C)CC4)sc3n2)cc1` was tested, and the activation was 1.52%.
`N#C/C(=C/c1ccc(N2CCOCC2)o1)C(=O)N1CCOCC1` showed an activation of 7.75%.
In the case of `Oc1ccc(CN2CCN(c3ncccn3)CC2)cc1`, the activation is reported as 84.4% (active).
Work on `O=C(c1ccco1)N1CCN(C(=O)c2ccc(COc3ccc(F)cc3)o2)CC1` yielded an activation of -1.15%.
`CNCC(O)CN1CCN(c2ccccc2OC)CC1` (stereo not given) gave an activation of 0.328%.
Work on `CS(=O)(=O)c1ccc(Cl)c(NC(=O)COC(=O)c2cccc(S(=O)(=O)N3CCCC3)c2)c1` yielded an activation of -0.318%.
For `Cc1ccc(C)c(N2CCN(c3ccc4cc(S(=O)(=O)N5CCC(C)CC5)ccc4n3)CC2)c1`, the activation was 0.192%.
For `Cn1c(=O)c(=O)n(C)c2cc(S(=O)(=O)NCCN3CCN(c4ccccc4F)CC3)ccc21`, the activation was 67.4% (active).
With `Cc1c(CC(=O)N2CCN(C(=O)C3COc4ccccc4O3)CC2)c(=O)oc2c(O)c(O)ccc12` (stereo not given) the activation was 86.6% (active).
With `COc1ccccc1CNc1ccc(-c2nc(-c3ccccc3C)no2)cc1[N+](=O)[O-]` the activation was 2.39%.
For `CCOc1ccccc1C(=O)NC1(C(F)(F)F)NC(=O)N(CCc2ccc(OC)c(OC)c2)C1=O` (stereo not given), the activation was -1.49%.
`O=S(=O)(c1cccs1)N1CCN(CCOc2ccccc2)CC1` was tested, and the activation was 21.2%.
For `Cn1c2ccccc2c2c(C(=O)N3CCN(c4ccc(F)cc4)CC3)cn(C3CCCC3)c(=O)c21`, the activation was 0.715%.
With `CCOc1cc2[nH]c(=S)n(CCN3CCCCC3C)c(=O)c2cc1OCC` (stereo not given) the activation was 30.2% (active).
With `O=C(COc1ccc(Cl)cc1)Nc1ccc(-c2nc3cc(Cl)ccc3o2)c(O)c1` the activation was 1.1%.
Work on `O=C1N(Cc2ccccc2)c2ccc(Cl)cc2C1(O)c1c[nH]c2ccccc12` (stereo not given) yielded an activation of 0.529%.
Work on `CCCN(CCC)CCNC(=O)Cn1cnc2sc(C)c(S(=O)(=O)N3CCC(C)CC3)c2c1=O` yielded an activation of 0.0784%.
For `CCOC(=O)CC1C(=O)NCCN1c1nc2c(C)cccn2c(=O)c1/C=C1\SC(=S)N(C(C)CC)C1=O` (stereo not given), the activation was 61.9% (active).
With `CCc1ccccc1NC(=O)Cn1c(=O)n(-c2cccc(C)c2)c(=O)c2c1c1cc(OC)ccc1n2C` the activation was 0.643%.
With `CC(NC(=O)c1cc2c(=O)n3ccccc3nc2n(C(C)C)c1=N)c1ccccc1` (stereo not given) the activation was 0.527%.
For `Cc1cc(=O)c2cc(C(=O)Nc3cccc(C)c3C)ccc2[nH]1`, the activation was 1.06%.
For `O=C(Nc1cccc2ccccc12)N1CCN(Cc2ccc3c(c2)OCO3)CC1`, the activation was 5.88%.
For `CCCCCCc1cc2cc(-c3nnc(-c4ccccc4)o3)c(=O)oc2cc1O`, the activation was 32.4% (active).
Compound `O=C1Nc2ccccc2/C1=C/c1ccnc2ccccc12` has an activation of 1.57%.
In the case of `CCO[C@@H]1OC(C(=O)NCc2nc3ccccc3[nH]2)=C[C@H](C2CCCCC2)[C@H]1CCCO`, the activation is reported as -0.239%.
With `O=C(CC1C(=O)NCCN1C(=O)c1ccc([N+](=O)[O-])cc1)Nc1cccc(Cl)c1` (stereo not given) the activation was -0.121%.
In the case of `Cc1cc(NC(=O)CSc2ncc(C(=O)Nc3ccc(Cl)cc3)c(=O)n2C)no1`, the activation is reported as 0.675%.
Work on `COc1ccccc1-c1cc2nc(C)c(CCC(=O)O)c(C)n2n1` yielded an activation of 0.732%.
In the case of `CC(C)CCN1CCN(Cc2cn[nH]c2C2CCCCC2)CC1CCO` (stereo not given), the activation is reported as 71.9% (active).
Compound `CCCCN1C(=O)c2[nH]nc(-c3ccccc3O)c2C1c1cccc(OCc2ccccc2)c1` (stereo not given) has an activation of -0.42%.
`COc1ccc(Cl)cc1NC(=O)Cn1c(=O)c2ccccc2n2nncc12` gave an activation of 0.159%.
For `CN(C)c1ccc(C=C2C(=O)OC3(CCCC3)OC2=O)cc1`, the activation was -0.32%.
For `COc1ccc(CCNC(=O)c2cc3cccc4c3n2CC(C)S4)c(OC)c1OC` (stereo not given), the activation was -0.932%.
In the case of `Cc1c(Cl)cccc1-c1ccc(CNCCCSc2nnnn2C)o1`, the activation is reported as 0.946%.
`CCCCC(=O)NNC(=S)NC(=O)C(c1ccccc1)c1ccccc1` was tested, and the activation was 52.5% (active).
For `COC(c1ccccc1)c1nnc(CCC(=O)N2CCN(CCOc3ccccc3)CC2)o1` (stereo not given), the activation was 47% (active).
Work on `Clc1ccc(CN2CCCCCC2)cc1Cl` yielded an activation of 0.701%.
`CCOc1ccc(C(=O)N2CCN(CCc3ccccn3)CC2)cc1` showed an activation of 0.162%.
With `Cc1cc2nc3c(=O)n(Cc4ccccc4)c(=O)[nH]c3nc2cc1N` the activation was 64.2% (active).
For `CC(C)OC(=O)C(C#N)c1nc2ccccc2nc1N1CCN(Cc2ccc3c(c2)OCO3)CC1` (stereo not given), the activation was 48.3% (active).
Compound `O=C(NCc1ccccc1)C1CCN(S(=O)(=O)c2ccc3[nH]c(=O)ccc3c2)CC1` has an activation of -1.06%.
`COc1ccc(NC(=O)C2CCN(c3ccc(Sc4ccc(C)cc4)nn3)CC2)c(OC)c1` gave an activation of -0.0405%.
With `C=CCNC(=O)/C=C/c1ccc(C(C)C)cc1` the activation was 0.0403%.
Compound `CCn1cc(C(=O)NCc2ccc3c(c2)OCO3)c2cc(OC)c(OC)cc2c1=O` has an activation of -0.995%.
In the case of `CN(C)c1ccc(/C=C2\NC(=S)N(Cc3ccccc3)C2=O)cc1`, the activation is reported as 45.9% (active).
In the case of `O=C(Nc1cc(-c2nc3ccccc3o2)ccc1Cl)c1cc([N+](=O)[O-])ccc1N1CCOCC1`, the activation is reported as -0.175%.
In the case of `OC(COCC1COc2ccccc2O1)CN1CCN(c2ccc(F)cc2)CC1` (stereo not given), the activation is reported as 8.89%.
For `CCN1CCCC1CNC(=O)c1cc2c(=O)n(C)c3ccccc3c2n1C` (stereo not given), the activation was 1.59%.
`Cc1ccccc1CNC(=O)C1CCCN(S(=O)(=O)N(C)c2ccc(F)cc2)C1` (stereo not given) was tested, and the activation was -0.556%.
In the case of `O=C(Oc1cccc(O)c1)C1CCCCC1`, the activation is reported as 0.57%.
`COc1cc(NS(=O)(=O)c2ccc3c(c2)OCC(C(=O)N2CCCC2)O3)cc(OC)c1` (stereo not given) was tested, and the activation was 0.531%.
With `COc1ccc(OC)c(C(=O)c2ccc(C(=O)N3CCN(Cc4csc(C)n4)CC3)cc2)c1` the activation was 37.6% (active).
Work on `O=C(NCCCc1ccccc1)C1CCC(=O)N(CCc2ccc(Cl)cc2)C1` (stereo not given) yielded an activation of -1.17%.
In the case of `O=C(NCc1cccs1)C1CCN(S(=O)(=O)c2ccc(Cl)cc2)CC1`, the activation is reported as 0.13%.
Work on `COc1ccc(CCNC(=O)C(=O)NCC(c2ccco2)S(=O)(=O)c2cccs2)cc1OC` (stereo not given) yielded an activation of 0.136%.
Compound `CC(C)S(=O)(=O)c1oc(-c2ccc(F)cc2)nc1S(=O)(=O)c1ccc(F)cc1` has an activation of 6.9%.
For `O=S(=O)(NCCc1nnc2ccc(SCc3ccc(Cl)cc3Cl)nn12)c1ccccc1`, the activation was 0.55%.
`CCn1c(=O)c(=O)n(CC)c2cc(N3CCCCC3)c(NC(=O)c3ccc(Cl)cc3)cc21` gave an activation of -0.0698%.
`Oc1c(C(c2ccc(F)cc2)N2CCN(Cc3ccccc3)CC2)sc2nc(-c3ccco3)nn12` (stereo not given) was tested, and the activation was 0.375%.
